# Laboratory results: the supplement of paper PMC11732987, “Enantioselective OTUD7B fragment discovery through chemoproteomics screening and high-throughput optimisation” (Communications Chemistry, 2025)
# Unmarked numbers belong to inactive results.
# Assays:
# Experiment in all cases: log2 ratio of Biotin-Ahx-Ub-VS probe labelling (compound/DMSO); higher = less target engagement, active = hit call of the paper (q ≤ 0.05, log2 ratio ≤ -1)
# Conditions in all cases: treatment time: 3 h
# [1] = compound: CCC1N(CCc2sccc12)C(=O)CCl
# Method in brief: (§1)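 Compound at 50 or 200 µM, or DMSO, was applied for 3 h in triplicate to HEK293T lysate (495 µg per sample, Tris/CHAPS/IGEPAL buffer with protease inhibitors), after which Biotin-Ahx-Ub-VS was added at 0.5 µM final for 1 h. The labelled DUBs were pulled down with NeutrAvidin, digested with LysC and trypsin, and run by diaPASEF LC-MS/MS. Ratios are averaged base-two logs of compound over DMSO from median-normalised label-free quantities by unpaired t-test, counting only proteins with at least 2 unique peptides.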
# [2] = compound: CN1c2ccccc2C(CS1(=O)=O)NC(=O)CCl
# Method in brief: as §1
# [3] = compound: Cl.ClCC(=O)N1CCc2ncncc2C1
# Method in brief: as §1
# [4] = compound: Cl.Cn1ncc2C(CCCc12)NC(=O)CCl
# Method in brief: as §1
# [5] = compound: ClCC(=O)NC1CCOc2ccccc12
# Method in brief: as §1
# [6] = compound: ClCC(=O)NC1CCCc2ccccc12
# Method in brief: (§2)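 These values are averaged ratios of compound to vehicle, tested by unpaired t-test. HEK293T lysate (495 µg per sample) was preincubated in triplicate with compound across a concentration series or vehicle for 3 h and then with Biotin-Ahx-Ub-VS at 0.5 µM final for 1 h. Deubiquitinases carrying the probe were NeutrAvidin-enriched, digested with LysC and trypsin, and measured by diaPASEF LC-MS/MS. Ratios are expressed as log2 from global-median-normalised Spectronaut label-free quantities, and only proteins with two or more unique peptides were included.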
# [7] = compound: ClCC(=O)N[C@@H]1CCCc2ccccc12
# Method in brief: as §2
# [8] = compound: ClCC(=O)N[C@H]1CCCc2ccccc12
# Method in brief: as §2
# [9] = compound: CCC1N(CCc2cc(OC)c(Cl)cc12)C(=O)CCl
# Method in brief: as §1
# [10] = compound: CCCC1N(CCc2cc(OC)c(OC)cc12)C(=O)CCl
# Method in brief: as §1
# [11] = compound: CN(Cc1cccc(Br)c1)C(=O)CCl
# Method in brief: as §1
# [12] = compound: CN(Cc1ccccc1)C(=O)CCl
# Method in brief: as §1
# [13] = compound: COc1ccc(CN(C)C(=O)CCl)cc1
# Method in brief: as §1
# [14] = compound: COc1cccc(CN(CCCc2ccccc2)C(=O)CCl)c1
# Method in brief: as §1
# [15] = compound: ClCC(=O)N1CCc2cc(Cl)c(Cl)cc2C1
# Method in brief: as §1
# [16] = compound: ClCC(=O)N1CCc2nc(ncc2C1)-c1ccccc1
# Method in brief: as §1
# [17] = compound: ClCC(=O)N1CCc2nocc2C1
# Method in brief: as §1
# [18] = compound: ClCC(=O)N1CCc2scc(Br)c2C1
# Method in brief: as §1
# [19] = compound: ClCC(=O)NC(C1CCCC1)c1cccs1
# Method in brief: as §1
# Chain of UniProt P54252 (P54252 whole entry): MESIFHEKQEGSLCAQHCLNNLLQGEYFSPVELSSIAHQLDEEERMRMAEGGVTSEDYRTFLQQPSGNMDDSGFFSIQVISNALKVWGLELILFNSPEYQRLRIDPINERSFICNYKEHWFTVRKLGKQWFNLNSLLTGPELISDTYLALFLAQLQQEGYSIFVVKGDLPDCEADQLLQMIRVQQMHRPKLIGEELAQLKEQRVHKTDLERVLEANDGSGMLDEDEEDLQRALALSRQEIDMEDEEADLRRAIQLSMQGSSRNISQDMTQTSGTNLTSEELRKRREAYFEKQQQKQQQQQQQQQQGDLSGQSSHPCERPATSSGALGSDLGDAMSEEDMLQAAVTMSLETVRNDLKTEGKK
target,measurement,setting,value
ATXN3 (UniProt P54252),log2 ratio of Biotin-Ahx-Ub-VS probe labelling,[1]; compound concentration: 50uM,-0.116
same,log2 ratio of Biotin-Ahx-Ub-VS probe labelling,[1]; compound concentration: 200uM,-0.483
same,log2 ratio of Biotin-Ahx-Ub-VS probe labelling,[2]; compound concentration: 50uM,-0.0445
same,log2 ratio of Biotin-Ahx-Ub-VS probe labelling,[2]; compound concentration: 200uM,-0.365
same,log2 ratio of Biotin-Ahx-Ub-VS probe labelling,[3]; compound concentration: 50uM,-0.35
same,log2 ratio of Biotin-Ahx-Ub-VS probe labelling,[3]; compound concentration: 200uM,-1.37 (active)
same,log2 ratio of Biotin-Ahx-Ub-VS probe labelling,[4]; compound concentration: 50uM,0.199
same,log2 ratio of Biotin-Ahx-Ub-VS probe labelling,[4]; compound concentration: 200uM,-0.212
same,log2 ratio of Biotin-Ahx-Ub-VS probe labelling,[5]; compound concentration: 50uM,0.00952
same,log2 ratio of Biotin-Ahx-Ub-VS probe labelling,[5]; compound concentration: 200uM,-0.0594
same,log2 ratio of Biotin-Ahx-Ub-VS probe labelling,[6]; compound concentration: 0.78uM,-0.108
same,log2 ratio of Biotin-Ahx-Ub-VS probe labelling,[6]; compound concentration: 1.56uM,-0.213
same,log2 ratio of Biotin-Ahx-Ub-VS probe labelling,[6]; compound concentration: 3.13uM,-0.478
same,log2 ratio of Biotin-Ahx-Ub-VS probe labelling,[6]; compound concentration: 6.25uM,-0.165
same,log2 ratio of Biotin-Ahx-Ub-VS probe labelling,[6]; compound concentration: 12.5uM,-0.236
same,log2 ratio of Biotin-Ahx-Ub-VS probe labelling,[6]; compound concentration: 25uM,-0.301
same,log2 ratio of Biotin-Ahx-Ub-VS probe labelling,[6]; compound concentration: 50uM,-0.18
same,log2 ratio of Biotin-Ahx-Ub-VS probe labelling,[6]; compound concentration: 100uM,-0.156
same,log2 ratio of Biotin-Ahx-Ub-VS probe labelling,[6]; compound concentration: 200uM,-0.285
same,log2 ratio of Biotin-Ahx-Ub-VS probe labelling,[7]; compound concentration: 0.78uM,-0.286
same,log2 ratio of Biotin-Ahx-Ub-VS probe labelling,[7]; compound concentration: 1.56uM,-0.107
same,log2 ratio of Biotin-Ahx-Ub-VS probe labelling,[7]; compound concentration: 3.13uM,-0.24
same,log2 ratio of Biotin-Ahx-Ub-VS probe labelling,[7]; compound concentration: 6.25uM,-0.0908
same,log2 ratio of Biotin-Ahx-Ub-VS probe labelling,[7]; compound concentration: 12.5uM,-0.0507
same,log2 ratio of Biotin-Ahx-Ub-VS probe labelling,[7]; compound concentration: 25uM,-0.218
same,log2 ratio of Biotin-Ahx-Ub-VS probe labelling,[7]; compound concentration: 50uM,-0.0106
same,log2 ratio of Biotin-Ahx-Ub-VS probe labelling,[7]; compound concentration: 100uM,-0.151
same,log2 ratio of Biotin-Ahx-Ub-VS probe labelling,[7]; compound concentration: 200uM,-0.0598
same,log2 ratio of Biotin-Ahx-Ub-VS probe labelling,[8]; compound concentration: 0.78uM,-0.183
same,log2 ratio of Biotin-Ahx-Ub-VS probe labelling,[8]; compound concentration: 1.56uM,-0.0688
same,log2 ratio of Biotin-Ahx-Ub-VS probe labelling,[8]; compound concentration: 3.13uM,-0.152
same,log2 ratio of Biotin-Ahx-Ub-VS probe labelling,[8]; compound concentration: 6.25uM,-0.297
same,log2 ratio of Biotin-Ahx-Ub-VS probe labelling,[8]; compound concentration: 12.5uM,-0.125
same,log2 ratio of Biotin-Ahx-Ub-VS probe labelling,[8]; compound concentration: 25uM,-0.266
same,log2 ratio of Biotin-Ahx-Ub-VS probe labelling,[8]; compound concentration: 50uM,-0.171
same,log2 ratio of Biotin-Ahx-Ub-VS probe labelling,[8]; compound concentration: 100uM,-0.0739
same,log2 ratio of Biotin-Ahx-Ub-VS probe labelling,[8]; compound concentration: 200uM,-0.312
same,log2 ratio of Biotin-Ahx-Ub-VS probe labelling,[9]; compound concentration: 50uM,-0.248
same,log2 ratio of Biotin-Ahx-Ub-VS probe labelling,[9]; compound concentration: 200uM,-1.54 (active)
same,log2 ratio of Biotin-Ahx-Ub-VS probe labelling,[10]; compound concentration: 50uM,0.126
same,log2 ratio of Biotin-Ahx-Ub-VS probe labelling,[10]; compound concentration: 200uM,-0.435
same,log2 ratio of Biotin-Ahx-Ub-VS probe labelling,[11]; compound concentration: 50uM,-0.252
same,log2 ratio of Biotin-Ahx-Ub-VS probe labelling,[11]; compound concentration: 200uM,-0.624
same,log2 ratio of Biotin-Ahx-Ub-VS probe labelling,[12]; compound concentration: 50uM,-0.361
same,log2 ratio of Biotin-Ahx-Ub-VS probe labelling,[12]; compound concentration: 200uM,-0.872
same,log2 ratio of Biotin-Ahx-Ub-VS probe labelling,[13]; compound concentration: 50uM,-0.229
same,log2 ratio of Biotin-Ahx-Ub-VS probe labelling,[13]; compound concentration: 200uM,-0.842
same,log2 ratio of Biotin-Ahx-Ub-VS probe labelling,[14]; compound concentration: 50uM,-0.391
same,log2 ratio of Biotin-Ahx-Ub-VS probe labelling,[14]; compound concentration: 200uM,-0.729
same,log2 ratio of Biotin-Ahx-Ub-VS probe labelling,[15]; compound concentration: 50uM,-0.915
same,log2 ratio of Biotin-Ahx-Ub-VS probe labelling,[15]; compound concentration: 200uM,-2.63 (active)
same,log2 ratio of Biotin-Ahx-Ub-VS probe labelling,[16]; compound concentration: 50uM,-0.221
same,log2 ratio of Biotin-Ahx-Ub-VS probe labelling,[16]; compound concentration: 200uM,-1.26 (active)
same,log2 ratio of Biotin-Ahx-Ub-VS probe labelling,[17]; compound concentration: 50uM,-0.325
same,log2 ratio of Biotin-Ahx-Ub-VS probe labelling,[17]; compound concentration: 200uM,-1.08 (active)
same,log2 ratio of Biotin-Ahx-Ub-VS probe labelling,[18]; compound concentration: 50uM,-0.485
same,log2 ratio of Biotin-Ahx-Ub-VS probe labelling,[18]; compound concentration: 200uM,-1.78 (active)
same,log2 ratio of Biotin-Ahx-Ub-VS probe labelling,[19]; compound concentration: 50uM,0.0786
same,log2 ratio of Biotin-Ahx-Ub-VS probe labelling,[19]; compound concentration: 200uM,-0.141
